Measurements taken from PubChem BioAssay AID1861 (The Scripps Research Institute Molecular Screening Center, 2009).
The whole screen tested about 290,000 compounds, of which about 3,100 (1.1%) were called active. Many of the other results were omitted from the sample, so actives are more common in it than they were. Values without a mark were called inactive. Rule as the data show it: active = inhibition above about 16% (passing the limit was not always enough); inactive = the rest.

Each compound was assayed against Neuropeptides B/W receptor type 1 (Homo sapiens) (UniProt P48145) (assay: GPR7 receptor antagonists, primary screen, cell-based, fluorescence, single concentration (AID 1861;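 also: cells stimulated with the agonist NPW; 0% = agonist with vehicle and 100% = vehicle without agonist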)). Conditions: GPR7-expressing cells, fluorescence antagonist assay; at 4.4 µM; active compounds read high.
Neuropeptides B/W receptor type 1 (Homo sapiens), sequence (P48145 whole entry, looked up): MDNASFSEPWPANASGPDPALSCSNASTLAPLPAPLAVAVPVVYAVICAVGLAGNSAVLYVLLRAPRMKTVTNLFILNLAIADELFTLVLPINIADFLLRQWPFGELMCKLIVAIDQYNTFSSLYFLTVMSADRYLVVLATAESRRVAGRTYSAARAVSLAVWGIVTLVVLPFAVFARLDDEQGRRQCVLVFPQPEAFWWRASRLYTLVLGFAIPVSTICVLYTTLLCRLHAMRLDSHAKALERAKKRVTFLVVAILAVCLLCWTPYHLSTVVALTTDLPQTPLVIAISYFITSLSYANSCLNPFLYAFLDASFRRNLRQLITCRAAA

SMILES	inhibition
CCOc1ccc2nc(N(CCCN(C)C)C(=O)c3ccc(C(=O)c4ccccc4)cc3)sc2c1	6.16%
CC(=O)Nc1ccc(NC(=O)CS(=O)(=O)c2cn(CC(=O)N3CCCCC3)c3ccccc23)cc1	-0.17%
O=C(CCSc1ccccc1)N1CCN(c2ccccc2F)CC1	1.08%
CCS(=O)(=O)Nc1ccc(C2=NN(S(=O)(=O)c3ccc(F)cc3)C(c3ccco3)C2)cc1 (stereo not drawn)	1.02%
CCOC(=O)C1=C(C)NC(=S)NC1c1cccs1 (stereo not drawn)	-3.11%
Clc1ccc(C[n+]2cc(-c3ccccc3)n3c2CCC3)cc1	-5.39%
CN(C)/C=N/c1cc(=O)n(C)c(=O)n1CC1CC1	-1.62%
Cc1cc(Cl)ccc1OCCCC(=O)NCc1ccncc1	2.96%
COC(=O)CN1C(=O)C(C)(C)Oc2ccc(C(=O)Nc3cccc(OC)c3)cc21	-8.64%
Cc1cccc(NS(=O)(=O)c2ccc([N+](=O)[O-])cc2)n1	17.4%
O=C(Cc1cccs1)NCc1cccc(C(F)(F)F)c1	5.08%
COc1cc(NC(=O)c2ccccc2NS(=O)(=O)c2ccc(Cl)s2)cc(OC)c1	26.7% (active)
O=C(NCCc1c[nH]c2ccccc12)C1CCN(Cc2ccc(Br)cc2)CC1	6.85%
CN(c1cccc(NC(=O)Nc2ccc(Cl)cc2)c1)S(C)(=O)=O	35.6% (active)
COc1ccc(F)cc1S(=O)(=O)N1CCCCC1	-5.33%
Cc1cccc(C2C3=C(CCCC3=O)N=C3c4ccccc4C(=O)C32)c1 (stereo not drawn)	-14.3%
COCc1ccc(C(=O)NC2CC(C)(C)Cc3c2cnn3-c2ccc(C)cc2)o1 (stereo not drawn)	-0.16%
O=C(Nc1ccc(C2CC2(Cl)Cl)cc1)c1cccc([N+](=O)[O-])c1 (stereo not drawn)	-6.54%
Cc1cc(-c2ccccc2)n2nc(C)c(-c3ccccc3)c2n1	-10.5%
COc1ccc(CCNS(=O)(=O)c2cc3c(cc2C)NC(=O)CO3)cc1OC	-11.3%
CCCCSCCCNC(=O)C1CCC(CNS(=O)(=O)c2ccc(NC(C)=O)cc2)CC1 (stereo not drawn)	3.79%

SMILES	inhibition
COc1cccc(OC)c1C(=O)NC(=S)Nc1ccc(N2CCOCC2)c(Cl)c1	-6.83%
CCc1ccc(OCC(O)CN2CCN(CCO)CC2)cc1 (stereo not drawn)	-19.8%
CCn1c(SCc2ccccc2)nc2cc(OC)c(OC)cc2c1=O	-30.7%
COCCCNC(=S)N1CCN(c2nc(-c3cccc(OC)c3)cs2)CC1	42.1% (active)
C/C(=N\NC(=O)c1cc2c(s1)CCC(C)C2)c1cccnc1 (stereo not drawn)	-6.07%
CN1CCN(c2ccccc2NC(=O)COc2ccc(C3CCCCC3)cc2)CC1	-0.24%
CSc1ccccc1NC(=O)CN(C)CC(=O)Nc1ccc(Cl)cc1[N+](=O)[O-]	12.5%
CC(C)OC(=O)CN1C(=O)C(=O)c2ccccc21	-2.31%
COc1ccccc1CNC(=O)COc1ccc(C)nc1[N+](=O)[O-]	25.7% (active)
O=C(/C=C/c1cccc([N+](=O)[O-])c1)N1CCN(Cc2ccccc2)CC1	33.7%
COc1ccc(C2CC(=O)NC(=O)C2)cc1	23%
Cc1ccc(CNC(=O)C2CCN(S(=O)(=O)c3ccc4nc5c(c(C(=O)O)c4c3)CC(C)CC5)CC2)cc1 (stereo not drawn)	27.2% (active)
CC(=O)N1CCCc2cc(S(=O)(=O)N3CCCC(C(=O)N4CCN(c5cccc(Cl)c5)CC4)C3)ccc21 (stereo not drawn)	35.7% (active)
Cc1ccccc1/C=C\c1nc(O)c([N+](=O)[O-])c(=O)[nH]1	-0.51%
S=C(NCCc1ccccc1)Nc1ccccc1	21.5% (active)
COc1ccc(-c2nnc3n2CCCCC3)cc1	1.65%
COC(=O)c1ccccc1NC(=O)CSc1n[nH]c(-c2ccncc2)n1	-2.88%
CCOc1ccc(NC(=O)CN2CCN(CC(=O)Nc3ccc(OC)cc3)CC2)cc1	2.08%
Cc1nn(Cc2ccccc2)c(Cl)c1C(=O)OC1CCOC1=O (stereo not drawn)	-6.27%
CC(=O)Nc1ccc(OCC(O)CN2CCN(c3ccccc3Cl)CC2)cc1 (stereo not drawn)	13%
Cc1nn(CC(=O)NCC2CCCO2)c(=O)c2cc3ccccc3n12 (stereo not drawn)	2.04%

SMILES	inhibition
CC1CN(C(=O)CCC(=O)NC2CCN(Cc3ccccc3)CC2)c2ccccc2O1 (stereo not drawn)	-0.83%
CC(C)c1nnc(NC(=O)COC(=O)/C=C/c2ccc([N+](=O)[O-])cc2)s1	-6.73%
O=C(CCc1ccccc1)Nc1ccc(NC(=O)C2CC2)nc1	34% (active)
O=C(COc1ccc([N+](=O)[O-])cc1)Nc1ccc(N2CCCC2)cc1	-6.84%
OCCN(Cc1ccccc1)Cc1ccc(Cl)cc1	-3.11%
CCc1ccc(NC(=O)c2ccc(Cn3cc([N+](=O)[O-])cn3)cc2)cc1	23.8% (active)
COc1ccc(C(=O)Nc2ccc(NC(=O)C(C)C)nc2)cc1	19.8%
COc1ccc(N(CC(=O)NCCSCc2cccc(Cl)c2)S(C)(=O)=O)cc1	-4.13%
CCOc1ccc(-n2c(SCC(=O)Nc3cc(C(=O)O)ccc3Cl)nc3ccccc3c2=O)cc1	2.21%
C=CCSc1nsc(NC(=O)Nc2cccc(C(C)=O)c2)n1	32.5% (active)
CCOCCCn1c(SCC(=O)Nc2cc(OC)ccc2OC)nc2ccccc2c1=O	-10.2%
Oc1ccccc1-c1cc(-c2ccc(Cl)cc2)n[nH]1	-4.03%
O=C(COC(=O)c1cccs1)Nc1ccccc1Cl	-12.8%
COc1ccc(C2=NN(C(=O)c3ccccc3C(=O)O)C(c3ccccc3O)C2)cc1 (stereo not drawn)	1.53%
COc1ccccc1-n1c(SCC(=O)Nc2cccc(C(=O)O)c2)nnc1-c1ccccc1O	-17.1%
N=c1c2c(-c3ccccc3)c(-c3ccccc3)oc2ncn1Cc1ccco1	-7.33%
COc1ccc(NC(=O)CSCc2ccc([N+](=O)[O-])cc2)cc1OC	-12%
CC(C)OC(=O)CN1C(=O)c2ccccc2C1=O	20.4% (active)
Cn1nccc1C(=O)N1CCCC(C(=O)c2ccc(Oc3ccccc3)cc2)C1 (stereo not drawn)	-11.3%
COc1ccc(C2CC(c3ccccc3)Nc3ncnn32)cc1 (stereo not drawn)	12.2%
O=C(NC1CCCCC1)C1c2ccccc2C(=O)N1Cc1ccco1 (stereo not drawn)	-11.8%
